Experimental data taken from PubChem BioAssay (Tox21).
Records with an inconclusive call do not appear. Active and inactive are the calls of the source. Unless noted, the call rests on the fitted dose curve.

Legend:
[1] = biological target: Glucocorticoid receptor (Homo sapiens) (UniProt P04150); assay: qHTS assay to identify small molecule antagonists of the glucocorticoid receptor (GR) signaling pathway (AID 720692; active means well fitted inhibition curve with a large enough effect in the signal ratio in the repeat runs, not every such curve was filed as active; the % refers to the signal ratio; further: on the % scale 0 is the no-effect control and ±100 the full control effect)
Chain of Glucocorticoid receptor (Homo sapiens) (P04150 whole entry, looked up): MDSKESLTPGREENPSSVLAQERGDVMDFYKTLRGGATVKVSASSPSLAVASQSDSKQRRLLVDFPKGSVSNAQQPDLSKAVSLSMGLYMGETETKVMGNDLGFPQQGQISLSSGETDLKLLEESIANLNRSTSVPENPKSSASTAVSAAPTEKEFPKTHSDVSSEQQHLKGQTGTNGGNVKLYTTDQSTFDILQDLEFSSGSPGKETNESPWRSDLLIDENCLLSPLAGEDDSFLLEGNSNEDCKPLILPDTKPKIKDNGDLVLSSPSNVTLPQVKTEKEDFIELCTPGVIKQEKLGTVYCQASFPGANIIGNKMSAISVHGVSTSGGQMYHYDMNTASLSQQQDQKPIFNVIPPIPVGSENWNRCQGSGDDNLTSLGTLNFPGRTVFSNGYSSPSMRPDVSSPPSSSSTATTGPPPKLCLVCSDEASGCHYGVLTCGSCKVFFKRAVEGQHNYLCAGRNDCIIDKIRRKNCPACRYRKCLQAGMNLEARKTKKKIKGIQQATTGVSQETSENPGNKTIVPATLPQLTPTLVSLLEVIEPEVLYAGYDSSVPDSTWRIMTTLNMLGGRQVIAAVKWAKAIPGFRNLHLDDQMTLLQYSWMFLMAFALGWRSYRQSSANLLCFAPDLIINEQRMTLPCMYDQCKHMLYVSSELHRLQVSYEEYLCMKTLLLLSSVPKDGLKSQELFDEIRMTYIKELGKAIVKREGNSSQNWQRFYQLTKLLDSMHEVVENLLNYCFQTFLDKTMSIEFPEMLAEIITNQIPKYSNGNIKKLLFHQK
Method in brief: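 GR-bla HeLa cells (beta-lactamase reporter under glucocorticoid response element) were pre-plated 4 h at 37 C, treated with compounds plus 5 nM dexamethasone (final) for 18 h, then read by LiveBLAzer B/G FRET fluorescence after 2 h.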

Aromatase (Homo sapiens) = Aromatase (Homo sapiens) (UniProt P11511); assay: qHTS assay to identify aromatase inhibitors (AID 743083; active means well fitted curve in the direction sought with a large enough effect in the repeat runs; an effect the other way counts as inactive or inconclusive; further: on the % scale 0 is the no-effect control and ±100 the full control effect; nearly all actives have a fitted effect of over 55% in size)
Chain of Aromatase (Homo sapiens) (P11511 whole entry, looked up): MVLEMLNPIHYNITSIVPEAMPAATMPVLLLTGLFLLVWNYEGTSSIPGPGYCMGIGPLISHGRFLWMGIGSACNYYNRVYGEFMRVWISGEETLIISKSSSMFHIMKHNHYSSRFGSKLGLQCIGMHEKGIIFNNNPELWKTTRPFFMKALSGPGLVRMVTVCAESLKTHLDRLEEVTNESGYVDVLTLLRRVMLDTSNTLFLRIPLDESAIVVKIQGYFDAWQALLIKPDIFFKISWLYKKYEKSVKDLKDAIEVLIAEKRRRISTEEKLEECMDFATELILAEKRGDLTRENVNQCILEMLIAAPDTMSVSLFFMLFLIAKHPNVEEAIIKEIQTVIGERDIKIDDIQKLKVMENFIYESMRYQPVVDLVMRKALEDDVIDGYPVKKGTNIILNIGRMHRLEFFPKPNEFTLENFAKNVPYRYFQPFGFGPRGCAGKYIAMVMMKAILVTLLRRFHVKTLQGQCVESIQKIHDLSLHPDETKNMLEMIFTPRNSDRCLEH

[2] = biological target: Aryl hydrocarbon receptor (Homo sapiens) (UniProt P35869); assay: qHTS assay to identify small molecule that activate the aryl hydrocarbon receptor (AhR) signaling pathway (AID 743085; active means well fitted curve in the direction sought with a large enough effect in the repeat runs; an effect the other way counts as inactive or inconclusive; further: nearly all actives have a fitted effect of over 15% in size; further: potency means the concentration at half of the fitted maximal effect)
Chain of Aryl hydrocarbon receptor (Homo sapiens) (P35869 whole entry, looked up): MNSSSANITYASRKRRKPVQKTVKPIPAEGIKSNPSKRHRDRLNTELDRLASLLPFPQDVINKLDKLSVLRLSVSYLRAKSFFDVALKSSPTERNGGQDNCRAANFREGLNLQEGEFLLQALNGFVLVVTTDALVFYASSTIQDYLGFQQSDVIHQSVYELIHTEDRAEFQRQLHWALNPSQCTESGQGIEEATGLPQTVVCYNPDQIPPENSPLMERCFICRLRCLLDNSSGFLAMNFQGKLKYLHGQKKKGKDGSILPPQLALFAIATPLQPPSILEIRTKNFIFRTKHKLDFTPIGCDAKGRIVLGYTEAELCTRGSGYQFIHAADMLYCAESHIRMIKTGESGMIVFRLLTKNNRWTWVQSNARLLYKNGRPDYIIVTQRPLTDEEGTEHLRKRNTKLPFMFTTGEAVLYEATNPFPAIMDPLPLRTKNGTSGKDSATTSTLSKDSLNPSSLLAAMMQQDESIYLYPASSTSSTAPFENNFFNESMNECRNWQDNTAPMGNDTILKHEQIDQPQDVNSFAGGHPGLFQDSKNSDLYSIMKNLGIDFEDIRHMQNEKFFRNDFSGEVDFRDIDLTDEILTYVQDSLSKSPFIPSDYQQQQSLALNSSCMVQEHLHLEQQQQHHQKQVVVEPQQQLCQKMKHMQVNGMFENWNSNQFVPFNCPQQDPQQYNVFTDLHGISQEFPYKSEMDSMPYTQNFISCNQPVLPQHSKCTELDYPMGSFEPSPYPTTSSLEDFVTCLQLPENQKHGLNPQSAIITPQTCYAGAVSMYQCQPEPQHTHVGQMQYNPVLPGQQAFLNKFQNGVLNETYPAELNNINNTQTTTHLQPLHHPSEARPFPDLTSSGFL
Method in brief: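 Compounds were tested in HepG2 hepatocellular carcinoma cells harbouring a stably integrated luciferase gene under control of 20 DREs. Increased reporter signal after 24 h treatment at 37C was taken as AhR activation.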

[3] = qHTS assay to identify small molecule agonists of the estrogen related receptor signaling pathway with the pleiotropic PPARgamma coactivator (PGC) from Tox21 10K library (AID 1224842; active means well fitted curve in the direction sought with a large enough effect in the repeat runs; an effect the other way counts as inactive or inconclusive; further: on the % scale 0 is the no-effect control and ±100 the full control effect; nearly all actives have a fitted effect of over 15% in size)
Method in brief: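 PGC/ERR reporter cells (NTP line) were seeded 2,000 per well, rested 6 h at 37 C/5% CO2, then pin-dosed with compounds in DMSO for 18 h at 37 C; luciferase read by One-Glo luminescence after 30 min at room temperature.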

[4] = qHTS assay to identify small molecule agonists of H2AX (AID 1224845; active means well fitted activation curve with a large enough effect in the signal ratio in the repeat runs, not every such curve was filed as active; the % refers to the signal ratio; further: on the % scale 0 is the no-effect control and ±100 the full control effect)
Method in brief: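 Wild-type CHO-K1 cells plated overnight, then exposed 3 hr at 37C to compounds at 15 concentrations (0.76% DMSO). Lysed, then HTRF anti-pH2AX(S139)-cryptate/anti-H2AX-d2 detection after 24 hr at room temperature; emissions 665 and 620 nm.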

[5] = qHTS assay to identify small molecule agonists of the estrogen related receptor (ERR) signaling pathway from Tox21 library (AID 1224849); conditions: ERR reporter cell line, ONE-Glo luciferase, 18 h; at 92.4 µM (top of the series) unless noted; further: on the % scale 0 is the no-effect control and ±100 the full control effect; nearly all actives have a fitted effect of over 15% in size
Method in brief: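 ERR reporter cell line (NTP) seeded, rested 6 h at 37 C/5% CO2, then pinned with Tox21 compounds in DMSO. After 18 h at 37 C, ONE-Glo luciferase luminescence was read following 30 min at room temperature.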

[6] = Caspase-3/7 induction in HepG2 cells by small molecules, qHTS assay (AID 1346978; active means well fitted curve in the direction sought with a large enough effect in the repeat runs; an effect the other way counts as inactive or inconclusive; further: on the % scale 0 is the no-effect control and ±100 the full control effect; nearly all actives have a fitted effect of over 15% in size)
Method in brief: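 Wild-type HepG2 cells (2,000/well) were settled 5 h at 37 C, 5% CO2, then exposed to compounds in DMSO for 17 h. Caspase-3/7 activity was read by luminescence 30 min after adding Caspase-Glo 3/7 reagent at room temperature.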

[7] = biological target: Acetylcholinesterase (Homo sapiens) (UniProt P22303); assay: Acetylcholinesterase (AChE) small molecule antagonists: colormetric cell-based qHTS assay (AID 1347395); further: on the % scale 0 is the no-effect control and ±100 the full control effect; nearly all actives have a fitted effect of over 30% in size
Chain of Acetylcholinesterase (Homo sapiens) (P22303 whole entry, looked up): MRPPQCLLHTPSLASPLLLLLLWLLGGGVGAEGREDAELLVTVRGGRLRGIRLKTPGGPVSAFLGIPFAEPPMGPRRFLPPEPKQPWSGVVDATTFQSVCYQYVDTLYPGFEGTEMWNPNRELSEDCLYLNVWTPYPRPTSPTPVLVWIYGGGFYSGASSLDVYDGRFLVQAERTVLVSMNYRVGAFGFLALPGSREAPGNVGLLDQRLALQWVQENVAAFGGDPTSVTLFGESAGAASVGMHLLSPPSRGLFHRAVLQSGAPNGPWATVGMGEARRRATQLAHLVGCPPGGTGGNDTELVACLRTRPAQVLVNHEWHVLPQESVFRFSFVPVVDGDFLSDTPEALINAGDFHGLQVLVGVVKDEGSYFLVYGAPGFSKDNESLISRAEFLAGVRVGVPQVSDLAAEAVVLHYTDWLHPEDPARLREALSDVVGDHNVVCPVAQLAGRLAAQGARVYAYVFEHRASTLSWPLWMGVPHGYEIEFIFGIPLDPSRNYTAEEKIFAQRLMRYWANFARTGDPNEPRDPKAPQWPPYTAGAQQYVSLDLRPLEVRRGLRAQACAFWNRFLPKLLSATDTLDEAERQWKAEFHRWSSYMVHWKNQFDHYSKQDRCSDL
Method in brief: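 Cells (SH-SY5Y, 2,000 per well) are seeded and left overnight at 37 C. Compound is added for 30 min, then DTNB and acetylthiocholine for a further 90 min at 37 C before absorbance-based thiocholine detection.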

[8] = biological target: Acetylcholinesterase (Homo sapiens) (UniProt P22303); assay: Acetylcholinesterase (AChE) small molecule antagonists: enzyme-based qHTS assay (AID 1347397); conditions: Potency: AChE enzyme activity inhibition; outcome: AChE enzyme activity inhibition; further: on the % scale 0 is the no-effect control and ±100 the full control effect; nearly all actives have a fitted effect of over 55% in size
Method in brief: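 Recombinant human AChE, dispensed at 50 mU/mL, was preincubated with Tox21 10K compounds or DMSO vehicle for 30 min at room temperature. DTNB plus acetylthiocholine was then added, and thiocholine was measured colorimetrically after a further 10 min.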

[9] = biological target: Acetylcholinesterase (Homo sapiens) (UniProt P22303); assay: Acetylcholinesterase (AChE) small molecule antagonists: fluorescence cell-based qHTS assay (AID 1347398); conditions: Potency: AChE activity; outcome: AChE activity; further: on the % scale 0 is the no-effect control and ±100 the full control effect; nearly all actives have a fitted effect of over 50% in size
Method in brief: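 Human SH-SY5Y cells were plated overnight at 37 C, exposed to compound for 30 min at 37 C, 5% CO2, then given acetylthiocholine plus Thiolite Green for 40 min at room temperature; thiocholine fluorescence (Ex/Em 490/520 nm) reports endogenous AChE activity.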

[10] = biological target: Acetylcholinesterase (Homo sapiens) (UniProt P22303); assay: Acetylcholinesterase (AChE) small molecule antagonists: enzyme-based qHTS assay with human liver microsomes (AID 1347399); conditions: Potency: qHTS inhibition; outcome: qHTS inhibition; further: on the % scale 0 is the no-effect control and ±100 the full control effect; nearly all actives have a fitted effect of over 60% in size
Method in brief: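 Recombinant human AChE (50 mU/mL in the enzyme mix) and human liver microsomes (0.25 mg/mL final) were preincubated with compound and NADPH (0.25 mg/mL final) for 30 min at 37 C. Acetylthiocholine/DTNB was then added; thiocholine was read colorimetrically after 10 min at room temperature.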

[11] = qHTS assay to identify small molecule antagonists of the estrogen related receptor (ERR) signaling pathway (AID 1224819; active means well fitted curve in the direction sought with a large enough effect in the repeat runs; an effect the other way counts as inactive or inconclusive; further: potency means the concentration at half of the fitted maximal effect; nearly all actives have a fitted effect of over 50% in size)
Method in brief: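 ERR reporter cells were plated at 2,000 cells/well and left 6 h at 37 C/5% CO2 before pin-tool transfer of compounds in DMSO. After 18 h at 37 C, One-Glo was added and luminescence was read 30 min later at room temperature.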

[12] = qHTS assay to identify small molecule agonists of the estrogen related receptor (ERR) signaling pathway (AID 1224820; active means well fitted curve in the direction sought with a large enough effect in the repeat runs; an effect the other way counts as inactive or inconclusive; further: on the % scale 0 is the no-effect control and ±100 the full control effect)
Method in brief: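 Quantitative HTS of the LOPAC library used NTP ERR reporter cells treated 18 h at 37 C. Signal is luminescence after One-Glo addition and a 30 min room-temperature incubation.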

[13] = qHTS assay to identify small molecule agonists of the estrogen related receptor signaling pathway with the pleiotropic PPARgamma coactivator (PGC) (AID 1224823; active means well fitted curve in the direction sought with a large enough effect in the repeat runs; an effect the other way counts as inactive or inconclusive; further: on the % scale 0 is the no-effect control and ±100 the full control effect)
Method in brief: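 Cell-based luciferase assay in the NTP-supplied PGC/ERR line, 2,000 cells/well; 18 h compound exposure at 37 C, luminescence after One-Glo.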

[14] = qHTS assay to identify small molecule antagonists of the estrogen related receptor (ERR) signaling pathway from Tox21 library - cell viability counter screen (AID 1224834; active means well fitted curve in the direction sought with a large enough effect in the repeat runs; an effect the other way counts as inactive or inconclusive; further: on the % scale 0 is the no-effect control and ±100 the full control effect; nearly all actives have a fitted effect of over 30% in size)
Method in brief: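 ERR reporter cells were plated 6 h before compound addition, then exposed to test compounds in DMSO for 17.5 h at 37 C. Viability was read as CellTiter-Fluor fluorescence after a 30-minute incubation at 37 C.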

[15] = qHTS assay to identify small molecule antagonists of the estrogen related receptor signaling pathway with the pleiotropic PPARgamma coactivator (PGC) from Tox21 10K library - cell viability counter screen (AID 1224840; active means well fitted cell-killing curve with a large enough effect in the repeat runs, not every such curve was filed as active; further: on the % scale 0 is the no-effect control and ±100 the full control effect; nearly all actives have a fitted effect of over 40% in size)
Method in brief: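 PGC/ERR cells were seeded at 2,000 cells/well and left 6 hours at 37 C/5% CO2 before pin-tool addition of compounds in DMSO. After 17.5 hours at 37 C, CellTiter-Fluor was added and fluorescence read 30 minutes later.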

[16] = qHTS assay for small molecule agonists of the p53 signaling pathway (AID 651631)
Method in brief: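 Agonist mode screen using a stably integrated beta-lactamase gene under p53 response elements in HCT-116 cells. Compound exposure lasts 16 h at 37 °C; fluorescence intensity is measured following 2 h FRET substrate loading.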

[17] = biological target: Estrogen receptor beta (Homo sapiens) (UniProt Q92731); assay: qHTS assay to identify small molecule agonists of the estrogen receptor beta (ER-beta) signaling pathway (AID 1259377; active means well fitted activation curve with a large enough effect in the signal ratio in the repeat runs, not every such curve was filed as active; the % refers to the signal ratio; further: on the % scale 0 is the no-effect control and ±100 the full control effect)
Chain of Estrogen receptor beta (Homo sapiens) (Q92731 whole entry, looked up, the tested form may be a part): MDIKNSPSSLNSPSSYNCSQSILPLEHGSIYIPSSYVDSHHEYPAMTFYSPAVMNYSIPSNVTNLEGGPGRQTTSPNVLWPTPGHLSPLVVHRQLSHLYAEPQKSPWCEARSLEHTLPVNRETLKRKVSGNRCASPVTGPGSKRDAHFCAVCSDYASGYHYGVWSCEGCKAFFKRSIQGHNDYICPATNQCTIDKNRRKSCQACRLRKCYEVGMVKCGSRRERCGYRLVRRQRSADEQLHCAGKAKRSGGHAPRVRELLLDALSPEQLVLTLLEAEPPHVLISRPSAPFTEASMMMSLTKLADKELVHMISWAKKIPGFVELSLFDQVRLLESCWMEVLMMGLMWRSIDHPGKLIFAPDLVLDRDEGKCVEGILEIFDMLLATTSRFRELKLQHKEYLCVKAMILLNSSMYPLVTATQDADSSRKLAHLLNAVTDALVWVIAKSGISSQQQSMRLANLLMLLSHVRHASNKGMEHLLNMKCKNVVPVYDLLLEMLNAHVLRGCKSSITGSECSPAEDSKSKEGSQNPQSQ
Method in brief: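 Agonist mode cell assay in GripTite HEK293T cells expressing an ER-beta fusion that drives beta-lactamase from an Upstream Activator Sequence; 16 hr compound exposure at 37C, then 2 h LiveBLAzer B/G FRET substrate at room temperature, fluorescence read-out.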

[18] = biological target: Nuclear receptor subfamily 1 group I member 3 (Homo sapiens) (UniProt Q14994); assay: qHTS assay to identify small molecule agonists of the constitutive androstane receptor (CAR) signaling pathway (AID 1224839; active means well fitted curve in the direction sought with a large enough effect in the repeat runs; an effect the other way counts as inactive or inconclusive)
Chain of Nuclear receptor subfamily 1 group I member 3 (Homo sapiens) (Q14994 whole entry, looked up): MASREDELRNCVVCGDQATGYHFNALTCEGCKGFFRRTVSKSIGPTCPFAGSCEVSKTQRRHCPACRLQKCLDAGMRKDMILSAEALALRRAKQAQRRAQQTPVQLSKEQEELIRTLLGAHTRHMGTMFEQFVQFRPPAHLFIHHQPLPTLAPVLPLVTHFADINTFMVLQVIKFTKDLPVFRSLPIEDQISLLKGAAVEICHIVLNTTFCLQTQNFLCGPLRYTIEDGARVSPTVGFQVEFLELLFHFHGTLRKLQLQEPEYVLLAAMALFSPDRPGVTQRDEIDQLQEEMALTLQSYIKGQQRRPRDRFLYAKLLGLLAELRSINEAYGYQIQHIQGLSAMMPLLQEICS
Method in brief: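 Cells were plated and incubated 4 hrs, then dosed with compounds at 15 concentrations. PK11195 was added to 0.75 uM final. After 24 hrs at 37 C, luciferase luminescence was measured.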

[19] = biological target: Nuclear receptor subfamily 1 group I member 3 (Homo sapiens) (UniProt Q14994); assay: qHTS assay to identify small molecule antagonists of the constitutive androstane receptor (CAR) signaling pathway (AID 1224838; active means well fitted curve in the direction sought with a large enough effect in the repeat runs; an effect the other way counts as inactive or inconclusive; further: on the % scale 0 is the no-effect control and ±100 the full control effect; nearly all actives have a fitted effect of over 40% in size)
Method in brief: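 HepG2 cells stably co-transfected with hCAR and a CYP2B6-2.2kb luciferase reporter were seeded 4 h before compound addition at 15 concentrations. Cells were stimulated with 50 nM CITCO (final) for 24 h at 37 C; luciferase luminescence was then read.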

Cc1cccc(C)c1
inactive: Potency [1] | Potency (Aromatase (Homo sapiens)) | Potency [2] | Potency [3] | Potency [4] | activity change, positive = activation [5] 1.06% | Potency [6] | Potency [7] | Potency [8] | Potency [9] | Potency [10]

Clc1ccc(C(c2ccc(Cl)cc2)n2cc[n+](CC(OCc3ccc(Cl)cc3Cl)c3ccc(Cl)cc3Cl)c2)cc1 (centres undefined)
active: Potency [11] 19.6 µM
inactive: Potency [12] | Potency [13]

C[N+]1(C)[C@@H]2CC(OC(=O)[C@H](CO)c3ccccc3)C[C@H]1[C@@H]1O[C@@H]12 (some centres undefined)
inactive: Potency [14] | Potency [15] | Potency [7] | Potency [8] | Potency [9] | Potency [10]

Cc1ccc([N+](=O)[O-])cc1N
inactive: Potency [16] | Potency (Aromatase (Homo sapiens)) | Potency [4] | outcome [17] | Potency [7] | Potency [8] | Potency [9] | Potency [10]
active: Potency [2] 61.1 µM

Clc1nc(Cl)c(Cl)c(Cl)c1Cl
inactive: Potency (Aromatase (Homo sapiens)) | Potency [18] | Potency [3] | Potency [4] | Potency [7] | Potency [8] | Potency [9] | Potency [10]

Cc1c2ccncc2c(C)c2c1[nH]c1ccccc12
inactive: Potency [12] | Potency [13]

CC1(C)[C@H](C(=O)OCc2cccc(Oc3ccccc3)c2)[C@@H]1C=C(Cl)Cl
inactive: Potency [19] | Potency [7] | Potency [8] | Potency [9] | Potency [10]
